Among the data in PubChem BioAssay (NCI) are growth inhibition values, retold here.

This is part of a sample that, as a whole, favours compounds with a hit. Of some 79,000 tested, about 15% had one in any assay. A number with no mark means an inactive call. Active and inactive are the calls of the source. Rule as the data show it: active = growth inhibition above about 70%; inactive = the rest. Where a SMILES comes first, the peptide text is derived from it.

Assay [1] is described as follows: NCI Yeast Anticancer Drug Screen. Data for the rad50 strain (AID 155).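 Also: 0% = growth of vehicle-only cultures of the same strain.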 To be noted: S. cerevisiae rad50 strain growth inhibition; at 50.0 µM; active compounds read high. In short, it runs like this:
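Vehicle-treated cultures provide the reference for the growth inhibition reported for compound-exposed, repair-deficient yeast.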

The nature of assay [2]: NCI Yeast Anticancer Drug Screen. Data for the mec2-1 strain (AID 157). The conditions noted are these: S. cerevisiae mec2-1 strain, at 50.0 µM, active compounds read high. In short, it runs like this:
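mec2-1 yeast strain, carrying an alteration in DNA damage repair or cell cycle control, was exposed to compounds; growth inhibition was measured relative to vehicle-treated controls.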

Assay [3] can be described thus: NCI Yeast Anticancer Drug Screen. Data for the sgs1 mgt1 strain (AID 161).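 Also: 0% = growth of cultures given vehicle only.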 To be noted: S. cerevisiae sgs1 mgt1 strain, at 50.0 µM, active compounds read high. Put shortly: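 Yeast cells carrying a defined DNA-repair defect were exposed to test compounds. Growth inhibition was measured relative to vehicle-treated controls.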
Assay [4] can be described thus: NCI Yeast Anticancer Drug Screen. Data for the cln2 rad14 strain (AID 165).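 Also: 0% = growth equal to vehicle treated cultures.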 The conditions noted are these: S. cerevisiae cln2 rad14 strain, at 50.0 µM, active compounds read high. Put shortly: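 Yeast carrying cln2 and rad14 alterations (cell cycle control and DNA damage repair) were exposed to compounds. Growth inhibition was measured against vehicle-treated controls.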

A short description of assay [5]: NCI Yeast Anticancer Drug Screen. Data for the bub3 strain (AID 167). To be noted: S. cerevisiae bub3 mutant strain, at 50.0 µM, active compounds read high. In short, it runs like this:
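Mutant yeast screening strain plus compound; vehicle-treated cultures serve as the 0% inhibition reference.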

Assay [6] can be described thus: NCI Yeast Anticancer Drug Screen. Data for the mlh1 rad18 strain (AID 175). The conditions noted are these: S. cerevisiae mlh1 rad18 strain growth inhibition; at 50.0 µM; active compounds read high. Put shortly:
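Growth inhibition of the yeast strain was measured after compound exposure and expressed relative to vehicle-treated controls. The strain carries defined defects in DNA damage repair.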

Regarding `CCCCCCCC/C=C\CCCCCCCC(=O)OC`, the growth inhibition is 33.5% in assay [1]; 43.8% in assay [2]; 49.3% in assay [3]; -32.1% in assay [4]; 44% in assay [5]; 49% in assay [6].

As for `CCC(C)CCC(=O)C(C)C=O` (stereo unspecified), the growth inhibition in assay [1] is -0.8%; in assay [2] it was -7.3%; in assay [3], 3%; in assay [4], -5.9%; in assay [5], -6.2%; in assay [6] it was -3.85%.

As for `O=c1[nH]c2ccc(Br)cc2cc1Br`, the growth inhibition was 21.9% in assay [1]; -9% in assay [2]; 0.3% in assay [3]; 6.65% in assay [4]; 2.45% in assay [5]; 20.8% in assay [6].

Regarding `OCC1(c2ccccc2)CCNCC1`, the growth inhibition in assay [1] was -8.7%; in assay [2], -4.9%; in assay [3] it was -2.1%; in assay [4], -0.7%; in assay [5], -9.7%; in assay [6], 26.6%.

For the compound `CC(CC(=O)O)C1(C)C2CCCCC2C2CCCCC21` (stereo unspecified), the growth inhibition in assay [1] is -6.2%; in assay [2] it was -9.6%; in assay [3] it was 5.75%; in assay [4], -13.3%; in assay [5], -4.15%; in assay [6] it was -2.8%.

Turning to `O=C(c1ccc(F)cc1)c1ccc([N+](=O)[O-])cc1`, the growth inhibition in assay [1] is 8.85%; in assay [2] it was 8.1%; in assay [3] it was -1.7%; in assay [4], -19.9%; in assay [5] it was -14.1%; in assay [6], 12.1%.

Consider `O=C1OC(c2ccc3c(c2)CCCC3)=C/C1=C/c1ccc2c(c1)OCO2`, for which the growth inhibition is -13.4% in assay [1]; 4% in assay [2]; 14.1% in assay [3]; -25.1% in assay [4]; 2.9% in assay [5]; -15.9% in assay [6].

As for `CC1=CC(=O)c2c(C=O)c(O)c(O)c(C(C)C)c2C1=O`, the growth inhibition in assay [1] is 91% (active); in assay [2] it was 93.4% (active); in assay [3] it was 91.8% (active); in assay [4] it was 91.1% (active); in assay [5], 91.2% (active); in assay [6], 90.8% (active).

For `CC(C)C(N)(C(=O)O)c1ccccc1` (stereo unspecified), the growth inhibition in assay [1] was -19.7%; in assay [2] it was -20.2%; in assay [3], -51.5%; in assay [4], -73.4%; in assay [5], -14.9%; in assay [6], -24.9%.

With `CC1CCC2OC23C(=O)C2OC2C(C(C)(C)O)C13C` (stereo unspecified), the growth inhibition in assay [1] is -3.25%; in assay [2] it was -2.35%; in assay [3], -10.7%; in assay [4] it was 2.5%; in assay [5] it was 5.65%; in assay [6], 12.8%.

As for `Clc1ccc(C(n2cc(Br)cn2)n2cc(Br)cn2)cc1`, the growth inhibition is 89.6% (active) in assay [1]; 90.8% (active) in assay [2]; 90.7% (active) in assay [3]; 90.2% (active) in assay [4]; 91% (active) in assay [5]; 87.5% (active) in assay [6].

As for `CC1(C)OCC2(CO1)CSCCCSCC1(COC(C)(C)OC1)CSCCCSC2`, the growth inhibition in assay [1] was -5.65%; in assay [2], -12.9%; in assay [3], -8.75%; in assay [4] it was -11.8%; in assay [5], -25.5%; in assay [6], -3.8%.

With `C/C=C(\Cl)C=O`, the growth inhibition was 12.4% in assay [1]; 5% in assay [2]; -22.9% in assay [3]; -9.7% in assay [4]; 3.5% in assay [5]; 11.2% in assay [6].

As to `S=C(N/N=C\c1ccc(Cl)cc1Cl)Nc1ccc2cn[nH]c2c1`, the growth inhibition in assay [1] was 20%; in assay [2] it was 17.2%; in assay [3], 28.2%; in assay [4] it was -38%; in assay [5], 2%; in assay [6] it was 31.8%.

Regarding `COC(=O)C(NC(=O)C(NC(=O)C(N)C(C)C)C(C)C)C(C)C` (stereo not drawn) (H-Val-Val-Val-OMe; configuration not given here), the growth inhibition in assay [1] was 5.3%; in assay [2], 20.6%; in assay [3], 5.4%; in assay [4], -11.7%; in assay [5], -3.4%; in assay [6], -9.5%.

On to `N#CCCOCCSCCC#N`, for which the growth inhibition in assay [1] is 3%; in assay [2], 5.15%; in assay [3] it was -5.95%; in assay [4] it was -5.45%; in assay [5], 1%; in assay [6], -1.8%.

With `Nc1nc(-c2ccccc2)nc2[nH]ncc12`, the growth inhibition in assay [1] was -5.45%; in assay [2] it was -3.5%; in assay [3], -11.2%; in assay [4] it was -10.2%; in assay [5], 1.6%; in assay [6], 5.75%.

For the compound `Cc1nc(N)nc(C)c1N=Nc1ccc(Br)cc1Br`, the growth inhibition is 41.2% in assay [1]; 4.5% in assay [2]; 20.5% in assay [3]; 5.05% in assay [4]; 0.6% in assay [5]; 15% in assay [6].

For `CCCCCCCCCCCCCCCc1nnc(SC)s1`, the growth inhibition in assay [1] is -22.6%; in assay [2], -39%; in assay [3] it was -14.9%; in assay [4] it was 15.3%; in assay [5] it was -3.15%; in assay [6] it was 11.2%.

For `C/C=C1/CN2CCc3c([nH]c4ccccc34)C2CC1C(Cc1c[n+]2c(c3[nH]c4ccccc4c13)CC1C(C(=O)OC)=COC(C)C1C2)C(=O)OC` (stereo unspecified), the growth inhibition in assay [1] was 13.4%; in assay [2], -25.6%; in assay [3], -21.4%; in assay [4], 17.1%; in assay [5] it was -22.2%; in assay [6], -12.3%.

For the compound `N#C/C(=C1\N=C(c2ccccc2O)Oc2ccccc21)c1ccc([N+](=O)[O-])cc1`, the growth inhibition in assay [1] was 6.85%; in assay [2], -11.9%; in assay [3], 13.1%; in assay [4] it was -0.7%; in assay [5], 4.35%; in assay [6], -13.6%.
